A number with no mark means an inactive call. The source made the active and inactive calls.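 The calls were made as follows: active = AC50 at most tenfold above the top tested concentration; inconclusive = flat fit with 30 to 70% activity, or a poor fit; inactive = AC50 over tenfold above the top dose.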

This is an account of results in PubChem BioAssay AID463208 (Broad Institute, 2010).

The assay is described as follows: inhibition of yeast nuclear histone deacetylase activity – cell lysate, fluorescence, yeast nuclear extract, mechanism study for Sdo1 growth activator project, dose response (AID 463208). The conditions noted are these: yeast nuclear extract HDAC activity, fluorogenic substrate.

`Cc1nn(Cc2ccc(Cl)cc2)c(C)c1NC(=O)CSc1n[nH]c(C)c1[N+](=O)[O-]`: the AC50 was greater than 50 µM.

`CCOc1cccc(C(=O)NC(=S)NCc2cccnc2)c1`: the AC50 was greater than 50 µM.

For `O=C(CSc1nc(-c2ccco2)cc(C(F)(F)F)n1)NCc1cccs1`, the AC50 is greater than 50 µM.

As to `COc1ccc(-c2nc3ccccc3o2)cc1NC(=O)c1ccc(Br)o1`, the AC50 was greater than 50 µM.

In the case of `Cc1ccc(Cn2c(CN3CC(C)OC(C)C3)nc3c2c(=O)n(C)c(=O)n3C)cc1` (stereo not drawn), the AC50 is greater than 50 µM.

In the case of `O=C(O)CCCn1nc(C(F)(F)F)c2c1CCCCC2`, the AC50 was greater than 50 µM.

Consider `Cc1c(/C=N/NC(=O)c2cccc(F)c2)cnn1C`, for which the AC50 is greater than 50 µM.

On to `COc1ccc(-c2nc3ccccc3s2)cc1NC(=O)c1ccc(Br)o1`, for which the AC50 is greater than 50 µM.

For `O=C(Nc1cccc(Cl)c1)c1ccc(NCC2CCCO2)c([N+](=O)[O-])c1` (stereo not drawn), the AC50 is greater than 50 µM.

Take `O=C(Nc1ccccc1)c1ccc(NCC2CCCO2)c([N+](=O)[O-])c1` (stereo not drawn): the AC50 was greater than 50 µM.

On to `O=C(COC(=O)Cc1cccs1)Nc1ccccc1`, for which the AC50 was greater than 50 µM.

For `COc1ccc(OCC(O)Cn2c(Nc3ccccc3)nc3c2c(=O)n(C)c(=O)n3C)cc1` (stereo not drawn), the AC50 was greater than 50 µM.

For `Cc1sc(NC(=O)c2ccnn2C)c(C#N)c1-c1ccc(F)cc1`, the AC50 was greater than 50 µM.

`CCOc1ccc(C(=O)NC(=S)NCc2cccnc2)cc1`: the AC50 was greater than 50 µM.

Turning to `CC(C(=O)Nc1cccnc1)N1Cc2ccccc2C1=O` (stereo not drawn), the AC50 was greater than 50 µM.

As for `CN(C)CCCNC(=O)C1CCNCC1`, the AC50 was greater than 50 µM.

In the case of `CCN(CC)CCCNC(=O)C1CCNCC1`, the AC50 was greater than 50 µM.

Turning to `CCOC(=O)/C=C1\SCC(=O)N1CC(=O)NC12CC3CC(CC(C3)C1)C2`, the AC50 was greater than 50 µM.

On to `CC(=O)N(C)C1C(=O)C(=O)c2ccccc2C1=O` (stereo not drawn), for which the AC50 is greater than 50 µM.

For the molecule `Cc1nc(CS(=O)(=O)c2ccccc2)cc(N2CCOCC2)n1`, the AC50 was greater than 50 µM.

With `CCSc1nnc([C@H](CCSC)NC(=O)OC(C)(C)C)o1`, the AC50 is greater than 50 µM.

On to `CC(/C=C/C(=O)NO)=C\[C@@H](C)C(=O)c1ccc(N(C)C)cc1`, for which the AC50 was < 0.00075 µM (active).

As to `CC(C(=O)Nc1ccccc1)N1C(=O)c2ccccc2C1=O` (stereo not drawn), the AC50 is greater than 50 µM.

As a reminder, the AC50 is the concentration giving half of the maximal activity seen.
